In PubChem BioAssay one finds composite z-score and z-score data, which are given here for five compounds.

Calls of active or inactive are those of the source.

The subject of experiment [1] is Plasmodium falciparum Sir2 (PF13_0152, Sir2A). The experiment can be described thus: Plasmodium falciparum Sir2A binding compounds – biochemical, small-molecule microarray, 635 nm fluorescence, primary screen (AID 1098).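 Further: score merges spot fluorescence intensity with its signal-to-noise ratio.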 To be noted: fluorescence 635 nm, higher = more signal.
Experiment [2] can be described thus: probe aDKK1 binding to arrayed compounds – biochemical, biotinylated probe, 635/667 nm fluorescence, primary screen (AID 1099).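 Further: score merges 667nm spot fluorescence with signal to noise across triplicate slides.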 To be noted: small-molecule microarray, higher = more signal.
Experiment [3] can be described thus: probe aCHRDL2 binding to arrayed compounds – biochemical, biotinylated probe, 635/667 nm fluorescence, primary screen (AID 1100). To be noted: small-molecule microarray, higher = more signal.
Experiment [4] is described as follows: change in splice reporter luminescence, either direction, cell-based, HEK293, spliceosome inhibition project, primary screen (AID 1101).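 Further: HEK293 cells carrying a splicing-competent luciferase reporter gene; test concentration not given here.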 To be noted: HEK293 splicing luciferase reporter, 24 h, higher = more signal, called active from +8 up or from −8 down. On the technique in general: A reporter such as luciferase makes a cellular process visible.
For experiment [5], the target named is Fibroblast growth factor 10 (Homo sapiens) (UniProt O15520). Briefly: compounds binding fibroblast growth factor 10 – biochemical, small-molecule microarray, 635 nm fluorescence, primary screen (AID 1102). To be noted: FGF10 binding, fluorescence 635 nm, higher = more signal.
Chain of Fibroblast growth factor 10 (Homo sapiens) (O15520 whole entry, looked up): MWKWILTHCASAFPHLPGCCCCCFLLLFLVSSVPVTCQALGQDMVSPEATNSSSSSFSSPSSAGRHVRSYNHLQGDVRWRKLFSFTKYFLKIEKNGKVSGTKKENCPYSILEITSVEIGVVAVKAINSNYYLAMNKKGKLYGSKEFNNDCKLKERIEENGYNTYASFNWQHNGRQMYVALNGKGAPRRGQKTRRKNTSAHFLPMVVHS
The subject of experiment [6] is glycogen synthase kinase-3 (GSK3A per assay name; protocol says GSK3B). The experiment can be described thus: compounds binding glycogen synthase kinase-3 – biochemical, small-molecule microarray, 635 nm fluorescence, GSK3A, primary screen (AID 1103). Further: the record names both GSK3A and GSK3B. To be noted: fluorescence 635 nm, higher = more signal.
For experiment [7], the target named is Epidermal growth factor receptor (Homo sapiens) (UniProt P00533). Briefly: compounds binding epidermal growth factor receptor – biochemical, small-molecule microarray, 635 nm fluorescence, primary screen (AID 1104).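 Further: score merges 667 nm emission intensity with spot signal to noise over triplicate slides.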 The settings on record: EGFR binding, higher = more signal.
Chain of Epidermal growth factor receptor (Homo sapiens) (P00533 whole entry, looked up): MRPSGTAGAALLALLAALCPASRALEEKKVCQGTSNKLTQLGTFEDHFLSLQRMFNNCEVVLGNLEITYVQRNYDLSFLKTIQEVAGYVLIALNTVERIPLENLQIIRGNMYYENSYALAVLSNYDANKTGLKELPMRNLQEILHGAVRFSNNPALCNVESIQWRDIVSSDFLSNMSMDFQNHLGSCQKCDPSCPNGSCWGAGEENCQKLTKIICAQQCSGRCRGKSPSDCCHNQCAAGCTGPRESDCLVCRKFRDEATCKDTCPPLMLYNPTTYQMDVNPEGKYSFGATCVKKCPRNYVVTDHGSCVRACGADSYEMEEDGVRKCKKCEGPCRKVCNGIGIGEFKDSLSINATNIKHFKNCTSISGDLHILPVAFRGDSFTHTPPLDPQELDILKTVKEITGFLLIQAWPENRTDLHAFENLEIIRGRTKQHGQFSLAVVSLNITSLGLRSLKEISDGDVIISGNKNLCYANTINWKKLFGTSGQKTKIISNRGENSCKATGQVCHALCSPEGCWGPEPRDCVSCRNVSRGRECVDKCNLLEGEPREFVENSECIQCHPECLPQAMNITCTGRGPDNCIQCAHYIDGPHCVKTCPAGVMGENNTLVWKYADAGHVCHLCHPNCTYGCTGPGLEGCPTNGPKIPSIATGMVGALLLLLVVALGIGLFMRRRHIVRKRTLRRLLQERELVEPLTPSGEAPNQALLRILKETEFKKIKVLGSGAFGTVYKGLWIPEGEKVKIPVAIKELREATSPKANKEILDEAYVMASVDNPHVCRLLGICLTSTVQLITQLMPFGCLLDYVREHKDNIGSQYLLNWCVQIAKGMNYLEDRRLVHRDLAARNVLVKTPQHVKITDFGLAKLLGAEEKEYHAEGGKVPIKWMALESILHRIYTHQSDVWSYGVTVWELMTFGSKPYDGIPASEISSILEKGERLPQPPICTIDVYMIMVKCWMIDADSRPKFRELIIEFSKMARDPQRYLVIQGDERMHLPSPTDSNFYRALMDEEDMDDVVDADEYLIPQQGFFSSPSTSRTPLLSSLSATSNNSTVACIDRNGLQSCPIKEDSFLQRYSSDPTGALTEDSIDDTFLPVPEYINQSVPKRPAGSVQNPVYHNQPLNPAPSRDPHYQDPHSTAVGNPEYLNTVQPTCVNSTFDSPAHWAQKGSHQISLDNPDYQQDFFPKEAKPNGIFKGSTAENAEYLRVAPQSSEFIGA
Experiment [8] concerns the target Follistatin-related protein 3 (Homo sapiens) (UniProt O95633). Briefly: compounds binding follistatin-related protein 3 – biochemical, small-molecule microarray, 635 nm fluorescence, primary screen (AID 1105).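 Further: score merges emission near 667 nm and signal to noise per printed spot across three slides.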 The settings on record: FSTL3 binding, higher = more signal.
In experiment [9] the target is Dickkopf-related protein 1 (Homo sapiens) (UniProt O94907). Briefly: small molecules binding DKK1 protein – biochemical, small-molecule microarray, 635 nm fluorescence scan, primary screen (AID 1106).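 Further: score merges emission near 667 nm with signal to noise over three replicate slides.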 The settings on record: higher = more signal.
Chain of Dickkopf-related protein 1 (Homo sapiens) (O94907 whole entry, looked up): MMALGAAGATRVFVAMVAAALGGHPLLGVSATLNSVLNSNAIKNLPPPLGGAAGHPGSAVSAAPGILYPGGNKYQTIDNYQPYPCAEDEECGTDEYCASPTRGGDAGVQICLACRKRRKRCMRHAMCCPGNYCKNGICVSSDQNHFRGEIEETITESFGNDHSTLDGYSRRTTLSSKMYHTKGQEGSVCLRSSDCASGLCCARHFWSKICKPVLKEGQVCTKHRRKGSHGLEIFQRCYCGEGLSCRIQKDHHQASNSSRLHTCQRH
Experiment [10] relates to Inhibin beta A chain (activin A). The experiment can be described thus: small molecules binding activin A – biochemical, small-molecule microarray, 635 nm fluorescence scan, primary screen (AID 1107).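 Further: mouse activin A protein probed at 4.33 µg/mL on printed slides; score merges bound-protein fluorescence near 667 nm with spot signal-to-noise.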 To be noted: INHBA, higher = more signal.
Experiment [11] has as its system Human papillomavirus type 1a protein E7 (residues 44-93). The experiment can be described thus: small molecules binding HPV E7 44-93 – biochemical, small-molecule microarray, residues 44-93, 635 nm fluorescence, primary screen (AID 1108).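 Further: E7 fragment applied at 1 µg/mL in TBST for 1 h at 4 C; score combines spot fluorescence with its signal to noise ratio.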 To be noted: fluorescence 635 nm, higher = more signal.
Experiment [12] can be described thus: hepatitis C replication reporter changes, two-sided – Huh7 cells, luciferase reporter, HCV replication inhibitor project, primary screen (AID 1109).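 Further: huh7 hepatoma cells harbouring a luciferase neomycin HCV replicon reporter; luciferase luminescence as measure of HCV replicon replication; test concentration not given here.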 The settings on record: Huh7 HCV replicon luciferase reporter, 48 h; higher = more signal.
In experiment [13] the target is Left-right determination factor 2 (Homo sapiens) (UniProt O00292). The experiment can be described thus: small molecules binding LEFTY2 protein – biochemical, small-molecule microarray, 635 nm fluorescence scan, primary screen (AID 1110). To be noted: higher = more signal.
Chain of Left-right determination factor 2 (Homo sapiens) (O00292 whole entry, looked up): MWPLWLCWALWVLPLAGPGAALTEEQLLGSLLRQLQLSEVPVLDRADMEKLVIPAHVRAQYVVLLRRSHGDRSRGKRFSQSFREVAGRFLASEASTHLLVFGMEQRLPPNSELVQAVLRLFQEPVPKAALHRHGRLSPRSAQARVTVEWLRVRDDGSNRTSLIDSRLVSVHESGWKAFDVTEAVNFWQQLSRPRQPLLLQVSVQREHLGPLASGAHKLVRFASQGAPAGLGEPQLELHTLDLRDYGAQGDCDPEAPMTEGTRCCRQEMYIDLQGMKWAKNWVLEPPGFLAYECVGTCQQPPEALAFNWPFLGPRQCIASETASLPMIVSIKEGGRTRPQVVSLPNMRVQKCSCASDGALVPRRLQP
The target in experiment [14] is Calmodulin-1 (Homo sapiens) (UniProt P0DP23). Briefly: small molecules binding calmodulin-1 with EGTA – biochemical, small-molecule microarray, Cy5-labelled CALM1, profiling panel (AID 1111).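 Further: labelled calmodulin applied in Tris saline Tween buffer holding calcium plus EGTA and DTT.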 The settings on record: Cy5-CALM1 binding fluorescence, higher = more signal.
For experiment [15] the target is unchanged. The experiment can be described thus: small molecules binding Ca-loaded calmodulin-1 – biochemical, small-molecule microarray, Cy5-labelled CALM1, plus calcium, artefact control for SMM control-protein annotation, profiling panel (AID 1112).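 Further: score merges spot fluorescence with signal to noise from triplicate slides.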 The settings on record: Cy5-CALM1 binding fluorescence, higher = more signal.
The nature of experiment [16]: probe aWnt5a binding to arrayed compounds – biochemical, biotinylated probe, 635/667 nm fluorescence, primary screen (AID 1113).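 Further: score merges 667 nm fluorescence intensity with signal-to-noise per printed feature.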 The settings on record: small-molecule microarray, higher = more signal.
A short description of experiment [17]: probe aShh binding to arrayed compounds – biochemical, biotinylated probe, 635/667 nm fluorescence, primary screen (AID 1114).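 Further: probe is biotin-labelled aShh protein from a stem cell growth factor screen; measures binding of labelled protein to compounds printed on the slide; score merges feature fluorescence at 667 nm with signal-to-noise.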 The settings on record: small-molecule microarray, higher = more signal.
Experiment [18] can be described thus: probe aNog binding to arrayed compounds – biochemical, biotinylated probe, 635/667 nm fluorescence, primary screen (AID 1115).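 Further: probe is biotinylated aNog protein used at 0.15 µg/mL for 1 h at 4 C; z-score combines 667 nm fluorescence of each spot with its signal to noise.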 To be noted: small-molecule microarray, higher = more signal.
Experiment [19] addresses Torsin-1A-interacting protein 1 (Homo sapiens) (UniProt Q5JTV8). The experiment can be described thus: compound microarray binding of lysate hLAP1 – cell lysate, small-molecule microarray, COS7 lysate, 635/667 nm fluorescence, primary screen (AID 1116). To be noted: 635 nm fluorescence, higher = more signal.
Experiment [20] has as its target Alpha-bungarotoxin (Bungarus multicinctus) (UniProt P60615). Briefly: compounds binding labelled alpha-BTX control protein – biochemical, small-molecule microarray, Alexa647 label, 635/667 nm fluorescence, artefact control for SMM control protein annotation, profiling panel (AID 1117). The settings on record: alpha-BTX-A647 binding fluorescence, higher = more signal.

Chain of Torsin-1A-interacting protein 1 (Homo sapiens) (Q5JTV8 whole entry, looked up): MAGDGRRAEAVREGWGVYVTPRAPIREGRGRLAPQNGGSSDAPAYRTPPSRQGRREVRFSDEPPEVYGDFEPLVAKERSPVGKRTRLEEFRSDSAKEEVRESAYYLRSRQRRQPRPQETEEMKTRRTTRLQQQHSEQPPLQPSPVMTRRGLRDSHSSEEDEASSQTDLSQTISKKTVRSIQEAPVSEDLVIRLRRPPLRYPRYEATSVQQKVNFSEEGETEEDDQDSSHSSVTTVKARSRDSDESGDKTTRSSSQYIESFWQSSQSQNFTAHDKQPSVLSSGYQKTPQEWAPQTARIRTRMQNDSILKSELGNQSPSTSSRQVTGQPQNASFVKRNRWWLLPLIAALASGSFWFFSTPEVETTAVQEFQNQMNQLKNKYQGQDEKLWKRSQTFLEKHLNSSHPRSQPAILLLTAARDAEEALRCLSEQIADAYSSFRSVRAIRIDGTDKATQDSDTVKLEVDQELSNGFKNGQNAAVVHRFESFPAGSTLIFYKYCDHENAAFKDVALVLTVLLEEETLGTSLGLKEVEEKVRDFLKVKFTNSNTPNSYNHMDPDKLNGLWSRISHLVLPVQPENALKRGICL
Chain of Follistatin-related protein 3 (Homo sapiens) (O95633 whole entry, looked up): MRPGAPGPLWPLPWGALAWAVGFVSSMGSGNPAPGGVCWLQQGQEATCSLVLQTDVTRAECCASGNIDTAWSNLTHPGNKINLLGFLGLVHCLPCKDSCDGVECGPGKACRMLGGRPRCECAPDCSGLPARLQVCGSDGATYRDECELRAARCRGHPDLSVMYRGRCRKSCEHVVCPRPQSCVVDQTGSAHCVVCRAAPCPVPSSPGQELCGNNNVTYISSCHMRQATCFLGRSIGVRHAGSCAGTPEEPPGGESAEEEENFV
Chain of Alpha-bungarotoxin (Bungarus multicinctus) (P60615 whole entry, looked up): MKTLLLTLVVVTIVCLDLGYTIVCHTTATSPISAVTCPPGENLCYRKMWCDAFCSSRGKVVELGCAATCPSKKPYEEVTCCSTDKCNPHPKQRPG

For the compound `CO[C@H]1COC(=O)[C@@H](OCc2ccccc2)C=C[C@H](C)[C@@H](OC)COC(=O)[C@H](OCc2ccccc2)C=C[C@@H]1C`, the composite z-score in experiment [1] was -0.0155; in experiment [2], -0.46; in experiment [3] it was -0.984; in experiment [5], 0.181; in [6], -0.0762; in [7], -0.207. The composite z-score in [8] is 0.172; in [9], 0.123; in experiment [10], -0.381; in experiment [11] it was -1.23; in experiment [13] it was 0.348; in [14], -2.13. In addition, the composite z-score in experiment [15] was -1.26; in [16], -0.147; in experiment [17] it was -0.138; in experiment [18], -0.397; in [19] it was -0.144; in [20], -0.155. The z-score was -1.8 (inactive) in [4] and 0.512 in experiment [12].
As for `O=C(NCc1ccccc1)[C@@]1(Cc2ccccc2)COC(c2ccc(OCCCO)cc2)=N1`, the composite z-score in [1] was 0.838; in [2] it was 0.599; in experiment [3] it was 1.06; in experiment [5] it was 0.117; in [6] it was 0.0562; in experiment [7], -0.705. In addition, the composite z-score is -0.641 in experiment [8]; -0.715 in experiment [9]; 0.578 in experiment [10]; 1.4 in experiment [11]; -0.702 in experiment [13]; 0.588 in experiment [14]. Besides, the composite z-score is 0.687 in experiment [15]; -0.128 in [16]; -0.0337 in experiment [17]; 0.597 in experiment [18]; 1.57 in [19]; 1.71 in experiment [20]. For the same compound, the z-score in experiment [4] was -0.13 (inactive); in [12], -3.29.
`CN(C)CCCC[C@@H]1NC(=O)[C@@H]2C[C@H](C(=O)NCCCCCNC(=O)CS)[C@H](c3ccc(O)cc3)N2C1=O`: the composite z-score in experiment [1] is 1.19; in [2], 0.0418; in experiment [3], -0.109; in experiment [5] it was 1.11; in [6] it was 0.667; in experiment [7], 0.0635. The composite z-score was found to be 1.18 in experiment [8]; 1.81 in experiment [9]; 0.687 in experiment [10]; 0.664 in experiment [11]; 1.17 in [13]; 0.0884 in [14]. Moreover, the composite z-score was 1.25 in experiment [15]; -0.124 in experiment [16]; 0.199 in experiment [17]; 0.498 in [18]; 0.761 in experiment [19]; 1.65 in [20]. The z-score in experiment [4] is -0.812 (inactive); in [12], 0.873.
Turning to `O=C1O[C@@H](c2ccccc2)[C@@H](c2ccccc2)N2[C@@H](c3ccc(O)cc3)[C@]3(C(=O)Nc4ccc(C#CC5(O)CCCCCC5)cc43)[C@@H](C(=O)Nc3nc4ccccc4s3)[C@H]12`, the composite z-score turned out to be 0.864 in experiment [1]; 0.051 in experiment [2]; 0.546 in experiment [3]; 0.869 in experiment [5]; 1.34 in experiment [6]; 0.736 in experiment [7]. In addition, the composite z-score is 1.39 in experiment [8]; 0.892 in experiment [9]; 0.644 in experiment [10]; -0.423 in experiment [11]; 0.494 in experiment [13]; 0.395 in [14]. The composite z-score in [15] was 0.253; in experiment [16], 0.245; in [17], -0.35; in experiment [18] it was 1.15; in experiment [19], 1.18; in experiment [20], 1.91. Also, the results for the z-score in experiment [4] and in experiment [12] were 0.179 (inactive) and -0.56, respectively.
Take `C=C(C)[C@@H]1CC=C(C(O)C2C=CC3C(=O)NC(=O)C3N2Nc2ccccn2)CC1` (stereo not given in full): the composite z-score in experiment [1] turned out to be 1.66; in [2], 0.946; in experiment [3], 0.287; in experiment [5], 1.14; in experiment [6] it was 1.32; in experiment [7], 1.88. The composite z-score in [8] worked out at 1.65; in experiment [9] it was 2.16; in experiment [10] it was 1.81; in experiment [11], 0.355; in [13], 1.57; in experiment [14] it was 0.206. In addition, the composite z-score in experiment [15] was -0.815; in experiment [16], 0.116; in experiment [17] it was 0.358; in [18], 0.145; in [19], 1.06; in [20], 2.09. In addition, the z-score in experiment [4] was 1.1 (inactive); in experiment [12], -0.308.
